# Results as given in PubChem BioAssay (NCI).
# Compounds without any hit were thinned out: in the full panel of roughly 83,000, 20% have a hit.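 Single-dose data. Exposure time 48 hours. Values below 10 considered active.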 The source made the active and inactive calls.
# System: TK-10 renal
# Experiment: NCI-60 one-dose screen, 48 h (100 = growth as untreated, 0 = no growth, -100 = all killed)
# Settings: 10 µM
row,Compound,growth
1,O=C1Nc2cc(Cl)ccc2/C1=C/c1cccc(OCc2ccc(Br)cc2F)c1,77.9% (inactive)
2,Nc1nc(-c2ccccc2)cc(-c2cc3ccccc3nc2Cl)n1,111% (inactive)
3,Cc1cc(C(F)(F)F)ccc1C(=O)Nc1sc2c(c1C#N)CCC(=O)C2,-2% (active)
4,O=C(CSc1nnc(-c2ccc3nc(-c4ccccc4)[nH]c3c2)o1)Nc1ccc(Br)cc1,81.3% (inactive)
5,COc1ccc2nc(Cl)c(-c3cc(-c4ccccc4)nc(N)n3)cc2c1,74.4% (inactive)
6,O=C(CNc1nc(-c2ccccc2)cs1)Nc1ccc(Cl)cc1[N+](=O)[O-],0.433% (active)
7,C/C(=C\CSc1ccccc1C(=O)O)CCCC(C)CCCC(C)CCCC(C)C (stereo not drawn),87.7% (inactive)
8,COc1ccc2[nH]c(=O)c(CSc3cccc(N)c3)cc2c1,72.3% (inactive)
9,Cn1cc(-c2cc(N)n3nc(-c4c[nH]c5ccc(Br)cc45)cc3n2)c2cccnc21,-85.9% (active)
10,N#Cc1c(NC(=O)c2ccc(C(F)(F)F)c(Cl)c2)sc2c1CCC(=O)C2,16% (inactive)
11,COc1ccc(OC)c(/C=N/NC(=O)c2ccc3nc(-c4ccc(Cl)cc4)[nH]c3c2)c1,89.1% (inactive)
12,CC(=O)NNc1ccc2nnc(-c3ccc(Br)cc3)n2n1,103% (inactive)
13,COc1cc(OC(F)(F)F)ccc1C(=O)Nc1sc2c(c1C#N)CCC(=O)C2,94.2% (inactive)
14,Cc1nc2c(cnn2-c2ccccc2)c(=O)n1-c1ccc(NC(=O)c2ccc(F)cc2)cc1,71% (inactive)
15,COc1cccc(/C=N/NC(=O)c2ccc3nc(-c4ccc(Cl)cc4)[nH]c3c2)c1O,-11.1% (active)
16,Cc1cccc2cc(-c3cc(-c4ccccc4)nc(=S)[nH]3)c(Cl)nc12,136% (inactive)
17,Cc1cc2nc3c4ccccc4n(CCO)c3nc2cc1C,165% (inactive)
18,OCc1[nH]nc2cc(Nc3ncc4ccc(Br)c(OC5CCC(O)CC5)c4n3)ccc12 (stereo not drawn),-89.6% (active)
19,COc1cccc(/C=C2\N=C(C)N(CCc3ccc(S(N)(=O)=O)cc3)C2=O)c1,97.6% (inactive)
20,C=C1CCC2C3(C)COC(c4cc(F)cc(F)c4)OC3CCC2(C)C1C/C=C1/C(=O)OCC1O (stereo not drawn),-86.3% (active)
21,CN(C(=O)c1ccc(C(F)(F)F)cc1C(F)(F)F)c1sc2c(c1C#N)CCC(=O)C2,94.2% (inactive)
22,N#Cc1c(NC(=O)c2cccc(C(F)(F)F)c2)sc2c1CCC(O)=C2,63.1% (inactive)
23,COc1cc(/C=N/NC(=O)c2ccc3nc(-c4ccc(Cl)cc4)[nH]c3c2)cc(OC)c1OC,37.4% (inactive)
24,N#Cc1c(NC(=O)c2ccc(C(F)(F)F)cc2)sc2c1CCC(O)=C2,71.9% (inactive)
25,O=C1Nc2ccc(F)cc2/C1=C/c1cccc(OCc2ccccc2)c1,70.9% (inactive)

# System: ACHN renal
# Experiment: as above
# Settings: 10 µM
row,Compound,growth
1,N#Cc1c(NC(=O)c2ccc(C(O)(C(F)(F)F)C(F)(F)F)cc2)sc2c1CCC(=O)C2,-98.3% (active)
2,Cn1cc(-c2cc(N)n3nc(-c4c[nH]c5ccc(Br)cc45)cc3n2)c2cc(Br)cnc21,-93.2% (active)
3,COc1cc2c(cc1OC)CN(CCCCOc1cc(O)c3c(=O)cc(-c4ccccc4)oc3c1)CC2,66.8% (inactive)
4,N#Cc1c(NC(=O)c2ccc(C(F)(F)F)cc2C(F)(F)F)sc2c1CCC(=O)C2,-99.4% (active)
5,O=C1Nc2ccc(Cl)cc2/C1=C/c1cccc(OCc2ccccc2)c1,24.3% (inactive)
6,O=c1cc(-c2ccccc2)oc2cc(OCCCCNCc3ccccc3)cc(O)c12,59.9% (inactive)
7,CC1=N/C(=C\c2ccc(N(C)C)cc2)C(=O)N1CCc1ccc(S(N)(=O)=O)cc1,105% (inactive)
8,CC(=O)OC[C@@]1(C)C2CC[C@]3(C)C(CC=C4C5CC(C)(C)CC[C@]5(C(=O)Nc5ccccc5)CC[C@]43C)[C@@]2(C)C[C@@H](OC(C)=O)[C@@H]1OC(C)=O (stereo partly drawn),34.4% (inactive)
9,Cc1ccc(-c2cc(-c3cc4ccccc4nc3Cl)[nH]c(=S)n2)cc1,46.5% (inactive)
10,O=c1cc(-c2ccccc2)oc2cc(OCCCNCc3ccccc3)cc(O)c12,3.03% (active)
11,COc1ccc(C(=O)Nc2sc3c(c2C#N)CCC(=O)C3)cc1C(F)(F)F,-29.9% (active)
12,Cc1cc(C)cc(Oc2cccc(-c3c(C)nnn3C3CCN(CCN(C)C)CC3)n2)c1,26.2% (inactive)
13,Nc1nnc(-c2c[nH]c3ccc(F)cc23)c(-c2c[nH]c3ncccc23)n1,51.6% (inactive)
14,O=C1Nc2cc(Cl)ccc2/C1=C/c1cccc(OCc2ccc(Br)cc2F)c1,30.8% (inactive)
15,Nc1nc(-c2ccccc2)cc(-c2cc3ccccc3nc2Cl)n1,89.1% (inactive)
16,Cc1cc(C(F)(F)F)ccc1C(=O)Nc1sc2c(c1C#N)CCC(=O)C2,-95.9% (active)
17,O=C(CSc1nnc(-c2ccc3nc(-c4ccccc4)[nH]c3c2)o1)Nc1ccc(Br)cc1,63% (inactive)
18,COc1ccc2nc(Cl)c(-c3cc(-c4ccccc4)nc(N)n3)cc2c1,55.4% (inactive)
19,O=C(CNc1nc(-c2ccccc2)cs1)Nc1ccc(Cl)cc1[N+](=O)[O-],-60.6% (active)

row,Compound,growth
1,C/C(=C\CSc1ccccc1C(=O)O)CCCC(C)CCCC(C)CCCC(C)C (stereo not drawn),37.5% (inactive)
2,COc1ccc2[nH]c(=O)c(CSc3cccc(N)c3)cc2c1,20.9% (inactive)
3,Cn1cc(-c2cc(N)n3nc(-c4c[nH]c5ccc(Br)cc45)cc3n2)c2cccnc21,-98.9% (active)
4,N#Cc1c(NC(=O)c2ccc(C(F)(F)F)c(Cl)c2)sc2c1CCC(=O)C2,-96.5% (active)
5,COc1ccc(OC)c(/C=N/NC(=O)c2ccc3nc(-c4ccc(Cl)cc4)[nH]c3c2)c1,46.9% (inactive)
6,CC(=O)NNc1ccc2nnc(-c3ccc(Br)cc3)n2n1,101% (inactive)
7,COc1cc(OC(F)(F)F)ccc1C(=O)Nc1sc2c(c1C#N)CCC(=O)C2,87.1% (inactive)
8,Cc1nc2c(cnn2-c2ccccc2)c(=O)n1-c1ccc(NC(=O)c2ccc(F)cc2)cc1,61% (inactive)
9,COc1cccc(/C=N/NC(=O)c2ccc3nc(-c4ccc(Cl)cc4)[nH]c3c2)c1O,-34% (active)
10,Cc1cccc2cc(-c3cc(-c4ccccc4)nc(=S)[nH]3)c(Cl)nc12,78.1% (inactive)
11,Cc1cc2nc3c4ccccc4n(CCO)c3nc2cc1C,-6.25% (active)
12,OCc1[nH]nc2cc(Nc3ncc4ccc(Br)c(OC5CCC(O)CC5)c4n3)ccc12 (stereo not drawn),0.365% (active)
13,COc1cccc(/C=C2\N=C(C)N(CCc3ccc(S(N)(=O)=O)cc3)C2=O)c1,107% (inactive)
14,C=C1CCC2C3(C)COC(c4cc(F)cc(F)c4)OC3CCC2(C)C1C/C=C1/C(=O)OCC1O (stereo not drawn),-99.6% (active)
15,CN(C(=O)c1ccc(C(F)(F)F)cc1C(F)(F)F)c1sc2c(c1C#N)CCC(=O)C2,82.7% (inactive)
16,N#Cc1c(NC(=O)c2cccc(C(F)(F)F)c2)sc2c1CCC(O)=C2,31.4% (inactive)
17,COc1cc(/C=N/NC(=O)c2ccc3nc(-c4ccc(Cl)cc4)[nH]c3c2)cc(OC)c1OC,30.1% (inactive)
18,N#Cc1c(NC(=O)c2ccc(C(F)(F)F)cc2)sc2c1CCC(O)=C2,44.1% (inactive)
19,O=C1Nc2ccc(F)cc2/C1=C/c1cccc(OCc2ccccc2)c1,22.4% (inactive)
